Among the test systems are SK-MEL-2 melanoma; EKVX NSCLC; UO-31 renal; TK-10 renal; ACHN renal; CAKI-1 renal; A498 renal; CCRF-CEM leukemia; MOLT-4 leukemia; SR leukemia; RPMI-8226 leukemia; OVCAR-8 ovarian; OVCAR-5 ovarian; OVCAR-4 ovarian; SK-OV-3 ovarian; IGROV1 ovarian; OVCAR-3 ovarian; HS 578T breast; NCI/ADR-RES ovarian; SN12C renal.
Holding throughout (assay): NCI-60 one-dose screen, 48 h (100 = growth as untreated, 0 = no growth, -100 = all killed)
What all share (details): 10 µM

The panel holds about 83,000 compounds, 20% with a hit somewhere; the sample as a whole holds those more often.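 A percent growth of 40 corresponds to 60% growth inhibition; 0 means no net growth; -100 means all cells died. Active threshold: below 10.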 Unmarked numbers belong to inactive results. The source made the active and inactive calls.

Here are results for 9 compounds from PubChem BioAssay (NCI).

As to `CCN(CC)CCOC(=O)c1cc(OCc2ccccc2)c(OCc2ccccc2)c(OCc2ccccc2)c1`, the growth in the assay on SK-MEL-2 melanoma is 78.5%; in the assay on EKVX NSCLC, 47.7%; with UO-31 renal, 50.7%; with TK-10 renal it was 78.3%; in the assay with ACHN renal, 71.9%; in the assay on CAKI-1 renal, 50.4%. The growth is 68.8% in the assay on A498 renal; 37% with CCRF-CEM leukemia; 8.5% (active) in the assay on MOLT-4 leukemia; 1.2% (active) with SR leukemia; 32.9% in the assay on RPMI-8226 leukemia; 56.3% in the assay with OVCAR-8 ovarian. The growth in the assay on OVCAR-5 ovarian is 83.3%; in the assay on OVCAR-4 ovarian, 75.5%; in the assay on SK-OV-3 ovarian, 100%; in the assay with IGROV1 ovarian, 42.6%; in the assay with OVCAR-3 ovarian, 64.9%; in the assay with HS 578T breast, 66.3%. The growth in the assay with NCI/ADR-RES ovarian is 52.5%.

Take `O=C(CI)OCC(COC(=O)CI)OC(=O)CI`: the growth is 83.1% in the assay with SK-MEL-2 melanoma; 76.8% in the assay with SN12C renal; -89.8% (active) in the assay with UO-31 renal; 78.9% with TK-10 renal; 11.2% with ACHN renal; -17.6% (active) in the assay with CAKI-1 renal. Moreover, the growth is 108% in the assay with A498 renal; 44.4% in the assay on MOLT-4 leukemia; -12.9% (active) in the assay with SR leukemia; 50.9% with RPMI-8226 leukemia; 97.9% in the assay with OVCAR-8 ovarian; 104% with OVCAR-5 ovarian. The growth is 64% with OVCAR-4 ovarian; 119% in the assay with SK-OV-3 ovarian; -57.1% (active) with IGROV1 ovarian; 72.2% in the assay with OVCAR-3 ovarian; 97.4% with HS 578T breast.

As for `COc1ccc(/C=c2\sc3n(c2=O)C(c2cc(OC)c(OC)c(OC)c2)C=C(c2ccc(OC)c(OC)c2)N=3)cc1OC` (stereo not given), the growth in the assay on SK-MEL-2 melanoma was 106%; in the assay with EKVX NSCLC it was 101%; in the assay with SN12C renal, 93.9%; in the assay on TK-10 renal, 105%; with CAKI-1 renal, 105%; in the assay on A498 renal it was 94.5%. Moreover, the growth was 64.4% in the assay on CCRF-CEM leukemia; 79.5% in the assay on MOLT-4 leukemia; 91.5% in the assay on SR leukemia; 63.7% in the assay with RPMI-8226 leukemia; 98.8% in the assay on OVCAR-8 ovarian; 108% with SK-OV-3 ovarian. The growth in the assay with OVCAR-3 ovarian is 103%; in the assay on HS 578T breast, 90.8%; in the assay with NCI/ADR-RES ovarian, 97.5%.

Consider `Cc1cc(Br)nnc1Br`, for which the growth in the assay on SK-MEL-2 melanoma was 123%; in the assay on EKVX NSCLC, 114%; with SN12C renal, 109%; in the assay on TK-10 renal, 124%; in the assay with ACHN renal, 108%; in the assay with CAKI-1 renal it was 101%. Further, the growth is 97.8% in the assay with CCRF-CEM leukemia; 93.4% in the assay with MOLT-4 leukemia; 122% in the assay on RPMI-8226 leukemia; 115% with OVCAR-8 ovarian; 105% in the assay with OVCAR-5 ovarian; 113% in the assay with OVCAR-4 ovarian. Further, the growth in the assay on SK-OV-3 ovarian is 101%; in the assay with OVCAR-3 ovarian, 112%; in the assay with HS 578T breast it was 110%; in the assay on NCI/ADR-RES ovarian, 120%.

On to `CCCCCCCCCCCC[n+]1c(C)cc(N)c2ccccc21`, for which the growth is -52.1% (active) in the assay with SK-MEL-2 melanoma; 14.5% in the assay on EKVX NSCLC; 7.94% (active) with SN12C renal; 7.85% (active) in the assay on TK-10 renal; 12% in the assay on ACHN renal; 25.7% with CAKI-1 renal. The growth is -24.1% (active) in the assay on MOLT-4 leukemia; -28.4% (active) in the assay with RPMI-8226 leukemia; 3.24% (active) with OVCAR-8 ovarian; 31.7% in the assay on OVCAR-5 ovarian; 15.1% in the assay on OVCAR-4 ovarian; -2.73% (active) in the assay with SK-OV-3 ovarian. For the same compound, the growth in the assay on OVCAR-3 ovarian is 18%; in the assay with NCI/ADR-RES ovarian, 53.3%.

With `O=C(O)COc1c(Cl)cc([N+](=O)[O-])cc1Cl`, the growth in the assay with SK-MEL-2 melanoma was 101%; with EKVX NSCLC, 102%; in the assay on UO-31 renal, 94.2%; in the assay on TK-10 renal it was 99%; with ACHN renal it was 106%; in the assay with CAKI-1 renal it was 99.9%. Also, the growth with A498 renal was 97.5%; in the assay on CCRF-CEM leukemia, 92.5%; in the assay on MOLT-4 leukemia, 80.6%; in the assay with SR leukemia, 82.3%; in the assay on RPMI-8226 leukemia, 101%; with OVCAR-8 ovarian, 99.3%. Also, the growth in the assay with OVCAR-5 ovarian was 95.7%; in the assay on OVCAR-4 ovarian it was 108%; in the assay on SK-OV-3 ovarian, 92.3%; with IGROV1 ovarian, 93.6%; in the assay with OVCAR-3 ovarian it was 113%; with HS 578T breast, 105%. Also, the growth with NCI/ADR-RES ovarian was 108%.

Consider `CC(C)C1=C(O)C2=C(C(=O)C1=O)[C@@]1(C)CCCC(C)(C)[C@@H]1CC2`, for which the growth with SK-MEL-2 melanoma is 97.7%; with EKVX NSCLC, 67.1%; in the assay on SN12C renal, 81%; in the assay on TK-10 renal it was 81.5%; with ACHN renal, 59.6%; with CAKI-1 renal it was 15%. Besides, the growth in the assay with CCRF-CEM leukemia is 41.5%; in the assay on MOLT-4 leukemia, 44.2%; in the assay on RPMI-8226 leukemia, 55.2%; in the assay with OVCAR-8 ovarian, 70%; in the assay with OVCAR-5 ovarian, 108%; in the assay with SK-OV-3 ovarian, 95.5%. For the same compound, the growth in the assay with OVCAR-3 ovarian was 61%; in the assay with HS 578T breast, 85%; with NCI/ADR-RES ovarian it was 39.7%.

With `CCCCC1(O)CCCCC1`, the growth is 112% in the assay on SK-MEL-2 melanoma; 103% in the assay with SN12C renal; 99.1% in the assay on UO-31 renal; 94.3% in the assay with TK-10 renal; 101% with ACHN renal; 96.1% in the assay with CAKI-1 renal. The growth is 115% in the assay with A498 renal; 93.5% with MOLT-4 leukemia; 92.6% in the assay on SR leukemia; 101% in the assay with RPMI-8226 leukemia; 112% in the assay on OVCAR-5 ovarian; 115% with OVCAR-4 ovarian. The growth is 112% in the assay on SK-OV-3 ovarian, 114% in the assay with IGROV1 ovarian, 106% in the assay on OVCAR-3 ovarian and 107% in the assay on NCI/ADR-RES ovarian.

As for `COc1cccc(N=Nc2cccc(OC)c2)c1`, the growth with SK-MEL-2 melanoma was 94.4%; in the assay with EKVX NSCLC, 83.5%; with UO-31 renal, 88.2%; in the assay on TK-10 renal it was 95.9%; in the assay with ACHN renal it was 93%; with CAKI-1 renal it was 94.2%. In addition, the growth in the assay with A498 renal was 86.4%; in the assay on CCRF-CEM leukemia, 90.8%; with MOLT-4 leukemia it was 79.5%; in the assay with SR leukemia it was 92.8%; in the assay on RPMI-8226 leukemia, 87%; in the assay with OVCAR-8 ovarian, 96.2%. The growth was 90.6% in the assay with OVCAR-5 ovarian; 104% with OVCAR-4 ovarian; 84.6% in the assay with SK-OV-3 ovarian; 89.6% in the assay on IGROV1 ovarian; 102% in the assay with OVCAR-3 ovarian; 79.8% in the assay with HS 578T breast. In the assay with NCI/ADR-RES ovarian, the growth is 105%.
